# Sampled rows, rich in hits. Any-hit rate of the full collection: about 6.9%.
# KB-3-1 tox: qHTS assay for MDR1-selective chemotherapeutics: Primary screen using the parental adenocarcinoma cell KB-3-1 | KB-3-1 viability, CellTiter-Glo ATP luminescence, 72 h | Potency, µM (doses to about 46.1 µM), actives largely listed as cytotoxic | 400,000 compounds, 1.4% hits | AID 1347075, 2019; note: potency is the fitted concentration of half-maximal effect; % is set by controls: 0 for no effect and ±100 for the full control effect; nearly all actives have a fitted effect of over 60% in size
#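 KB-3-1 cells, DMEM (no phenol red) + 10% FBS; compound by pin transfer, 72 h, 37 °C. Readout: CellTiter-Glo luminescence after 10 min. Data normalized, curve-fitted.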
# S-ASM inh: Inhibitors of Secretory Acid Sphingomyelinase (S-ASM): qHTS. Sphingomyelin phosphodiesterase (Homo sapiens), P17405. placental ASM, HMU-PC fluorogenic substrate, 60 min. Potency, µM (doses to about 57.5 µM), for the others: top-dose activity change, negative = inhibition, actives largely listed as inhibitors. 340,000 compounds, 0.006% hits. AID 504937, 2011; note: potency is the fitted concentration of half-maximal effect
# Target sequence (P17405 47-631 limits assumed): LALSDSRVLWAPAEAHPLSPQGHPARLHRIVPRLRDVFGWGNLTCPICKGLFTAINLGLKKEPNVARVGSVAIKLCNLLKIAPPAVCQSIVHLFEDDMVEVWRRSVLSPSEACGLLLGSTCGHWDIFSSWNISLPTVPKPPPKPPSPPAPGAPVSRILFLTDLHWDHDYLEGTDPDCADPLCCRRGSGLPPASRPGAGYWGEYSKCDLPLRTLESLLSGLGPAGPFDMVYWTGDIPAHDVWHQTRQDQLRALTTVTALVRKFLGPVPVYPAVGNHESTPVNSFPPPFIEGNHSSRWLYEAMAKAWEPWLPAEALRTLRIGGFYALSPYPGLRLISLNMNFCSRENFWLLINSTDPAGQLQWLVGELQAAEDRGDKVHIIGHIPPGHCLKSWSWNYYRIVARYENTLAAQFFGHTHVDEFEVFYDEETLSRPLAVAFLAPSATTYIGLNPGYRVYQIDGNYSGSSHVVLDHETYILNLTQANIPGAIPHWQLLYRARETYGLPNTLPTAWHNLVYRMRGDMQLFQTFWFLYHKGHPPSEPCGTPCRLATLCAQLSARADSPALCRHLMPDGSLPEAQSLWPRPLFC
#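 HMU-PC0 cleavage (9 uM final) by human placental ASM, 60 min at 37 °C following 10 min compound exposure at RT; stopped at pH 10, fluorescence Ex 386/Em 447 nm.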
# SW480 rerep: A quantitative high throughput screen for small molecules that induce DNA re-replication in SW480 colon adenocarcinoma cells; Potency, µM (titrated, usually from 46.1 µM), for inactives: top-dose re-replication activation, usual class: activators; 340,000 compounds, 1.8% hits; SW480 DNA re-replication, Hoechst DNA content imaging, 48 h; note: potency is the fitted concentration of half-maximal effect; % of control where 0% means no effect; nearly all actives have a fitted effect of over 55% in size
#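 Readout is total intensity of Hoechst-stained nuclei, excited at 405 nm and collected at 500-530 nm. Compound treatment lasted 48 hr at 37 C in 5% CO2 before staining.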
# MCF10A rerep: A quantitative high throughput screen for small molecules that induce DNA re-replication in MCF 10a normal breast cells; 350,000 compounds, 2.9% hits; Potency, µM (titrated, usually from 46.1 µM), without a hit: at the top dose activity, positive = re-replication, actives largely listed as activators; MCF 10A DNA re-replication, Hoechst nuclear intensity, 48 h; note: potency is the fitted concentration of half-maximal effect; % of control where 0% means no effect; nearly all actives have a fitted effect of over 50% in size
# KB-V1 cytotox: qHTS assay for MDR1-selective chemotherapeutics: Primary screen using the drug-selected MDR subline cells KB-V1 | KB-V1 MDR cells viability, CellTiter-Glo, 72 h | Potency, µM (series often up to 46.1 µM), most hits filed as cytotoxic | 400,000 compounds, 3.4% hits | AID 1347076, 2019; note: potency is the fitted concentration of half-maximal effect; % is set by controls: 0 for no effect and ±100 for the full control effect; nearly all actives have a fitted effect of over 60% in size
#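 Following 72 h at 37 degrees C with compound, KB-V1 cell viability was read by CellTiter-Glo luminescence, medium being phenol-red-free DMEM plus 10% FBS; concentration-response parameters came from normalized, curve-fitted qHTS data.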
# Giardia killer: Small Molecules that selectively kill Giardia lamblia: qHTS. Giardia lamblia trophozoite viability. activity change, % at 7.66 µM, hits read low. 340,000 compounds, 0.15% hits. AID 540267, 2011; in the data active = activity change below about -80%; inconclusive = between about -30% and that limit;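 note: parasites exposed to compound for two days anaerobically before the ATP read; % is set by controls: 0 for no effect and ±100 for the full control effect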
#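 Killing of trophozoites was scored by loss of ATP luminescence after a 48 hrs anaerobic exposure to compounds at 37 deg C, using 100 cells per well.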
# Starred values were filed as active, the others as inactive; i = inactive; ? = inconclusive; . = not tested or not shown; [ ] = another dose, or the depositor's remark. Unless noted, calls come from the whole dose curve; as a rule, active = well fitted curve in the direction sought with a large enough effect; inconclusive = small, poorly fitted or top-dose-only effect, or another doubt; inactive = no such curve, though single readings can be large; an effect the other way counts as inactive or inconclusive.
SMILES,KB-3-1 tox,S-ASM inh,SW480 rerep,MCF10A rerep,KB-V1 cytotox,Giardia killer
Cc1c(C(=O)N2CCN(CCc3ccccc3)CC2)oc2ccccc12,i,0.6%,0.7%,?,13µM*,12.3
O=C(O)c1cccc(-c2ccc(/C=N/Nc3ccc([N+](=O)[O-])cc3)o2)c1,i,-5.4%,?,18.4µM*,i,2.6
Cc1ccc2nc(NCc3ccccc3)[nH]c2c1,5.17µM*,-1.4%,5.17µM*,?,5.8µM*,6.4
Cc1ccc(S(=O)(=O)NCc2ccc(N3CCN(C(=O)OC(C)(C)C)CC3)cc2)cc1,?,1.8%,-5.1%,7.1%,?,24.1
CC(=O)Nc1ccc(NC(=O)C(NC(=O)c2ccc(Cl)cc2)C(C)C)cc1 (configuration not stated),i,.,.,.,i,.
Nc1nc2[nH]cc(CCc3ccc(C(=O)NC(CCC(=O)O)C(=O)O)cc3)c2c(=O)[nH]1 (configuration not stated),.,.,-3.9%,8.6%,.,.
CCc1nc2ccccc2c(=O)n1NC(=O)c1c(O)c2ccccc2[nH]c1=O,?,-0.1%,15.8%,?,2.91µM*,-26.1
Cc1ccc(S(=O)(=O)N2CCN(c3cccc(C)c3)CC2)cc1,i,-0.2%,-1.5%,11.6%,i,-11.3
COc1ccc(OC)c(S(=O)(=O)Nc2ccc(-c3ccc4nncn4n3)cc2)c1,18.4µM*,-7.6%,7.7%,?,i,0.1
Cn1cc(S(=O)(=O)N2CCCCCC2)cc1C(=O)NCc1ccc(Cl)cc1,i,.,.,.,?,.
COc1ccc(-c2nn3c(-c4ccccc4)nnc3s2)cc1,?,-26.3%,-6.0%,?,?,-28.4
Cc1cccc(N2CCN(c3ccc(C(=O)O)cc3NC(=O)c3cccc(Cl)c3)CC2C)c1 (configuration not stated),i,.,.,.,?,.
O=C(CSc1nc(C2CC2)nc2sc3c(c12)CCCC3)NCc1ccco1,i,0.8%,1.1%,16.4µM*,i,2.8
C=CC(=O)N1C/C(=C/c2ccccc2)C(=O)/C(=C\c2ccccc2)C1,4.11µM*,-1.0%,?,19.3%,?,25.7
COc1ccc(N(C)S(=O)(=O)c2cccc(C(=O)Nc3ccc(N4CCOCC4)cc3)c2)cc1,?,-3.9%,?,15.5%,14.6µM*,-8.1
Clc1cccc(-c2ccc3ncnc(NCc4cccs4)c3c2)c1,i,-17.3%,-7.1%[9.22 µM],?,i,41.3
Cc1oc2c(c1C(=O)NCc1cccnc1)C(=O)c1ccccc1C2=O,?,4.2%,18.7%,?,2.59µM*,-85.6*
CN(c1ccccc1)S(=O)(=O)c1cccc(NC(=O)CSc2nccc(=O)[nH]2)c1,.,1.4%,7.9%,-2.2%,.,2.0
COc1ccccc1-c1cn(-c2ccccc2)c(=S)[nH]1,?,4.1%,?,3.1%,?,15.7
CCOC(=O)c1c(C)oc2ccc(N(C(=O)Oc3ccccc3)S(=O)(=O)c3ccccc3)cc12,i,.,.,.,?,.
CCOc1ccc2oc(C(=O)N3CCN(Cc4ccccc4)CC3)c(C)c2c1,i,3.0%,5.1%,20.6µM*,i,-7.6
O=C1C(NS(=O)(=O)c2cccs2)=C(N2CCN(Cc3ccccc3)CC2)C(=O)c2ccccc21,i,0.0%,-11.5%,13.1%,23.1µM*,-10.7
COc1cc(OC)cc(-c2cc3cc4c(cc3cn2)OCO4)c1,?,-14.4%,2.59µM*,?,?,?
COc1cc2ccccc2cc1C(=O)N1CCN(c2nc3c(F)cc(F)cc3s2)CC1,i,.,.,.,i,.
N=c1c(C(=O)NC2CCCCC2)cc2c(=O)n3ccccc3nc2n1Cc1ccccc1,i,i,9.2µM*,2.59µM*,i,10.2
SMILES,KB-3-1 tox,S-ASM inh,SW480 rerep,MCF10A rerep,KB-V1 cytotox,Giardia killer
COc1ccc(/C=N/NC(=S)NCc2ccccc2)cc1OC,i,-29.6%,-6.9%,-20.9%,20.6µM*,34.9
CC(CN1CCCCC1)OC(=O)/C=C/c1ccccc1 (configuration not stated),i,0.0%,-20.6%,1.0%,i,5.5
CN1CCN(CCCNC(=O)c2ccc(/C=C3\Oc4ccccc4N(Cc4ccccc4F)C3=O)cc2)CC1,i,i,6.51µM*,9.2µM*,i,25.4
CCCN1C=CC(=CC=C(C#N)C#N)C=C1,i,-17.9%,-18.3%,?,i,3.2
Cc1ccc(-n2nnnc2SCC(=O)NCCC2=CCCCC2)c(C)c1,i,-0.6%,2.3%,11.0%,20.6µM*,10.2
O=C1C(N2CCOCC2)=Cc2cccc3cccc1c23,i,.,.,.,16.4µM*,.
CCOC(=O)[C@]12CCC=C1N(Cc1ccc(Cl)cc1Cl)C(=O)[C@H](CC(=O)NCc1cccc(C(F)(F)F)c1)C2,?,.,.,.,20.6µM*,.
COc1c2c(c(OC)c3c1c(=O)c1ccccc1n3C)OCO2,i,17.7%,?,10.7%,?,-1.2
C=C[C@@H](C)N(Cc1ccc(OC)cc1)S(=O)(=O)N(Cc1ccccc1)[C@H](C=C)C(C)C,?,-3.0%,-1.7%,3.1%,?,2.3
O=C(CNC(=O)c1ccc(Cl)cc1)OCc1cc(=O)n2nc(C3CCCCC3)sc2n1,i,.,.,.,i,.
c1ccc2c(c1)OCC(CNc1ncnc3sccc13)O2 (configuration not stated),1.64µM*,.,-0.4%,15.3%,?,-11.3
CCC(C(=O)NCc1ccco1)N(C(=O)CNS(=O)(=O)c1ccccc1)C1CCCCC1 (configuration not stated),i,-0.2%,6.8%,4.11µM*,?,2.0
CC(OC(=O)c1cc(-c2cccnc2)nc2ccccc12)C(=O)Nc1ccc2ccccc2c1 (configuration not stated),i,2.2%,1.9%,16.4µM*,i,6.8
COc1cccc(/C=N/n2c(=O)[nH]c3ccccc32)c1OC,i,1.7%,4.11µM*,12.4%,i,1.6
CNc1ccc(C=C2C=CC=C2)cc1,i,.,.,.,i,.
O=C(CSc1nncs1)Nc1ccc2c(c1)OCO2,i,0.4%,11.9%,0.9%,i,4.7
Cn1c(NCc2ccncc2)nc2cc(-c3ccsc3)sc2c1=O,i,.,.,.,i,.
CN(Cc1ccccc1)C(=O)c1cccnc1,i,0.7%,-9.1%,2.6%,i,0.6

# Source: PubChem (National Center for Advancing Translational Sciences (NCATS))
